According to PubChem BioAssay (NCI):
This is part of a sample that, as a whole, favours compounds with a hit. Of some 83,000 tested, about 20% had one in any assay.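 Testing used 96-well plates and a 48-hour single-concentration exposure. Example: -40 means 40% of the starting cells died.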 A number with no mark means an inactive call. Calls of active or inactive are those of the source. Rule for the calls: active = growth percent below 10; inactive = the rest.

Columns and labels:
Assay in all cases: NCI-60 one-dose screen, 48 h (100 = growth as untreated, 0 = no growth, -100 = all killed)
Conditions in all cases: 10 µM unless noted
SK-MEL-2 melanoma = test system: SK-MEL-2 melanoma
EKVX NSCLC = test system: EKVX NSCLC
SN12C renal = test system: SN12C renal
UO-31 renal = test system: UO-31 renal
TK-10 renal = test system: TK-10 renal
ACHN renal = test system: ACHN renal
CAKI-1 renal = test system: CAKI-1 renal
A498 renal = test system: A498 renal
CCRF-CEM leukemia = test system: CCRF-CEM leukemia
MOLT-4 leukemia = test system: MOLT-4 leukemia

SMILES	growth (SK-MEL-2 melanoma)	growth (EKVX NSCLC)	growth (SN12C renal)	growth (UO-31 renal)	growth (TK-10 renal)	growth (ACHN renal)	growth (CAKI-1 renal)	growth (A498 renal)	growth (CCRF-CEM leukemia)	growth (MOLT-4 leukemia)
CCN(CC)N=Nc1nn(C(=O)Nc2ccc(Cc3ccccc3)cc2)c2ccc(Cl)cc12	72.9%	47.5%	83.1%	65.6%	83.5%	28.1%	65.9%	87.9%	62.5%	
COc1cc(/C=C/C(=O)c2cccc(-n3cc(-c4ccc(Cl)cc4)[nH]c3=O)c2)cc(OC)c1OC	34.1%	64.7%	56.3%	52.2%	91.7%	67.5%	65.6%	110%	4.15% (active)	
N=c1ccn2c(n1)OC1C(O)C(CO)OC12 (stereo not given)	46.5%	85.5%	34.9%	-3.93% (active)	51.3%	-15.9% (active)	-14.4% (active)	74.7%		
COc1ccc(-c2nc3sccn3c2/C=C/C(=O)c2c[nH]c3ccccc23)cc1	90.9%	58.3%	71.7%	82.7%	73%	40.6%	49.6%	68.2%	90.9%	
C[C@H]1[C@H](C)CC[C@]2(C(=O)N3CCN(C)CC3)CC[C@]3(C)C(=CC[C@@H]4[C@@]5(C)C/C(=C/c6cccnc6)C(=O)C(C)(C)[C@@H]5CC[C@]43C)[C@H]12	-82.6% (active)	-81.5% (active)	-95.3% (active)	-92.5% (active)	-97.4% (active)	-94.4% (active)	-42.5% (active)	-83.2% (active)	-51.7% (active)	-51.9% (active)
CC(=O)c1ccc2c(c1)CCN2	104%	117%	96.7%	94.2%	98.1%	100%	111%	117%	94.9%	
Cc1c(C(=O)O[C@H]2[C@@H]3[C@H](C)CC[C@H]3[C@]3(C)O[C@@]2(C2CCCCC2)C[C@H]3OC(=O)CO)ccc2ccccc12	40.3%	41.8%	-1.88% (active)	-11.7% (active)	59.8%	-36.4% (active)	0.73% (active)	-76.6% (active)	-4.66% (active)	
C=C(C)[C@@H]1CC[C@]2(CO)CC[C@]3(C)[C@H](CC[C@@H]4[C@@]5(C)C=C(C#N)C(=O)C(C)(C)[C@@H]5CC[C@]43C)[C@@H]12	30.1%	15.4%	8.07% (active)	-8.85% (active)	36.2%	12%	22.8%	-0.306% (active)	2.24% (active)	
C=C(CNCCc1ccc(O)cc1)[C@@H]1CC[C@]2(COC3CCCCO3)CC[C@]3(C)[C@H](CC[C@@H]4[C@@]5(C)CCC(NCCO)C(C)(C)[C@@H]5CC[C@]43C)[C@@H]12 (stereo not given in full)	-81.3% (active)	-77.5% (active)	-92.2% (active)	-97.3% (active)	-89.7% (active)	-99.2% (active)	-92.1% (active)	-1.47% (active)	-51.1% (active)	
C=C1c2c(C)nn(-c3ccc(NC(C)=O)cc3)c2N(C)C23CC1C1(C)c4c(C)nn(-c5ccc(NC(C)=O)cc5)c4N(C)C(C)(CC12)C3 (stereo not given)	36.6%	24.9%	45.6%	24.2%	37.3%	19.4%	32.8%	60.3%	8.28% (active)	
Cc1nc2ccc(C(=O)NCc3cc(C(=O)O)c(C)o3)cc2nc1C	102%	105%	96.5%	82.8%	97.6%	99.4%	86.2%	106%	97.1%	106%
NC(=O)c1c(NC(=O)c2ccc(C(F)(F)F)cc2Cl)sc2c1CCC(=O)C2	-11.1% (active)	-9.99% (active)	-5.19% (active)	-100% (active)	6.29% (active)	-91.1% (active)	-82.2% (active)	61.9%	-1.78% (active)	-12.9% (active)
CC(=O)Nc1ccc(-c2cc3c(NCc4ccc(F)cc4)ncnc3s2)cc1	95.4%	67.5%	72.6%	62.2%	70.5%	65.5%	61.6%	61.9%	96.3%	95.3%
Cc1cc(C(c2ccccc2)c2ccccc2)ccc1NS(=O)(=O)c1ccccc1	104%	83.5%	95.3%	82.3%	123%	106%	89.3%	102%	82.4%	59.7%
CCN1CCN(c2ccc(Nc3cc(-c4cccnc4Nc4c(Cl)c(OC)cc(OC)c4Cl)ncn3)cc2)CC1	74.9%	87.4%	56.6%	52.8%	68.1%	42.6%	48.5%	21.8%	31.6%	9.51% (active)
O=C(O)c1ccccc1C(=O)Nc1ccc(Cl)cc1	102%	96.2%	102%	84.6%	93.3%	94.9%	74.1%	108%	110%	71.2%
C=C1C(=O)O[C@H]2[C@H]1CC/C(COC(=O)/C=C\C(=O)NCc1ccc(Cn3c(=O)sn(-c4ccc(C#N)cc4)c3=O)cc1)=C\CC[C@@]1(C)O[C@@H]21	-64.9% (active)	-56.9% (active)	-93.8% (active)	-100% (active)	-85.1% (active)	-100% (active)	-69.1% (active)	-8.82% (active)	-18.1% (active)	-32.3% (active)
CCOC(=O)c1c2c(c(C)n1C)-c1nn(Cc3ccc(OC)cc3)cc1CC2	111%	79.6%	92.5%	91.3%	206%	91.9%	85.2%	98.7%	82.9%	69.4%
CN1CCN(C(=O)[C@@]2(C)CC[C@]3(C)CC[C@]4(C)C(=CC[C@@H]5[C@@]6(C)C/C(=C/c7ccncc7)C(=O)C(C)(C)[C@@H]6CC[C@]54C)[C@@H]3C2)CC1	85.1%	62.7%	46.2%	44.3%	75.5%	67.4%	46.3%	79.9%	6.69% (active)	2.16% (active)
COc1ccc(-c2nc3ncccn3c2/C=C/C(=O)c2cc(OC)c(OC)c(OC)c2)cc1	0.675% (active)	1.1% (active)	15.7%	17%	15.5%	20.4%	-3.66% (active)	-20.5% (active)	1.32% (active)	4.3% (active)
CN(C)CCN1C(=O)c2cccc3c(-c4ccc(-c5nc6c7ccccc7c7ccccc7c6[nH]5)cc4)ccc(c23)C1=O	105%	93.9%	97.4%	96.8%	105%	112%	88%	100%	55.4%	84%
Cn1nnnc1-c1ccc(N)cc1	89%	93.8%	110%	79%	97.3%	98.7%	93.2%	108%	100%	92.5%
C[C@@H]1CC[C@@H]2[C@@H]1[C@H](OC(=O)/C=C/c1ccccc1)[C@]1(C3CCCCC3)C[C@@H](NC(=O)CO)[C@@]2(C)O1	95.9%	98.4%	59.2%	72.1%	92.3%	50.2%	91.7%	44.9%	99.2%	88.9%
COc1ccc(-c2cn(-c3cccc(C(=O)/C=C/c4cc(OC)c(OC)c(OC)c4)c3)c(=O)[nH]2)cc1	-21.5% (active)	6.73% (active)	9.79% (active)	-33.9% (active)	60.8%	-49.9% (active)	-12.1% (active)	62.8%	6.11% (active)	3.77% (active)
COc1c(C)cnc(CSc2nc(-c3ccc(C)cc3)cn2-c2ccc(Cl)cc2)c1C	83%	92.1%	94.4%	63.2%	101%	98.9%	91.1%	93.9%	99.8%	73.5%
COc1cc(C(=O)/C=C/c2c(-c3ccc(F)cc3)nc3ncccn23)cc(OC)c1OC	30.1%	52.3%	60.8%	35.7%	78.2%	47%	16.2%	69.9%	18.9%	50.7%
